# Hits are enriched below; roughly 2.4% of the tested compounds scored in any of these assays.
# PTK2B oligo ant – antagonists of Pyk2 self-association, primary screen, Q293 cells, FERM NanoBiT luminescence, HTS | AID 1347419, 2020 | hits give low values | Protein-tyrosine kinase 2-beta (Homo sapiens), Q14289 | z-score (the deposit names both 25 µM and 10 µM) | hit rate 0.83% among 99,000;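 active = Z-score of -3 or lower, scaled per plate to the spread of control and sample wells; inactive = z-score above -3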;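 note: negative z-score means lost luminescence so less FERM oligomerization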
# Target sequence (Q14289 whole entry, looked up): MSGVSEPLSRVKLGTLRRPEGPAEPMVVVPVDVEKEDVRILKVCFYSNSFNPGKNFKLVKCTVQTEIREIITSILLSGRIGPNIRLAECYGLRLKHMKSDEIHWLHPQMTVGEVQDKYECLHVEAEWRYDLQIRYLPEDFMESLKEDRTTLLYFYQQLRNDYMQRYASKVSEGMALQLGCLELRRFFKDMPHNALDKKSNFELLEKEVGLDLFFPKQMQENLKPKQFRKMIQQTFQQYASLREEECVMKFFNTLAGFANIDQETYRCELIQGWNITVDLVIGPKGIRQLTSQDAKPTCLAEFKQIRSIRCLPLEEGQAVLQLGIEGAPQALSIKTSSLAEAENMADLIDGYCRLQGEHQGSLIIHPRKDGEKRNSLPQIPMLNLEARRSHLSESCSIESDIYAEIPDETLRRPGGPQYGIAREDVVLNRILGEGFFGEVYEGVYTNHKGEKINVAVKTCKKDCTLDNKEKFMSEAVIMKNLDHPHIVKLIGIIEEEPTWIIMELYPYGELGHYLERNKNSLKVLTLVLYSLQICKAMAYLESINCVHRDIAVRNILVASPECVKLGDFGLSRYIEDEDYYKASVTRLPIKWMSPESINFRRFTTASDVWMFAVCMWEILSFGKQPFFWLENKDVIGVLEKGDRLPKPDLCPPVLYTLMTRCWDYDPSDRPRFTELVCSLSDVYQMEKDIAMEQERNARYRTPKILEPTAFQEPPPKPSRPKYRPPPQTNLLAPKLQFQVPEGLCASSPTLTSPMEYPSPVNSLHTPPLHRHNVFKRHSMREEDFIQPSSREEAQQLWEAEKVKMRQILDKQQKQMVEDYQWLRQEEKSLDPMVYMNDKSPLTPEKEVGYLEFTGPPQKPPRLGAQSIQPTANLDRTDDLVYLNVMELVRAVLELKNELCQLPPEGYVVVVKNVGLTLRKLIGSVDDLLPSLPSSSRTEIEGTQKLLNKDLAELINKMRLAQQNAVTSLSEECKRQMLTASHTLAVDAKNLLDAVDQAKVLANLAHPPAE
# FAK inh – FAK kinase inhibitors, primary screen, biochemical; Focal adhesion kinase 1 (Homo sapiens), Q05397; biochemical FAK kinase activity assay; inhibition, %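 (tested at 7 µM)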; hit rate 0.84% among 97,000; in the data active = inhibition above about 19%;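 note: 0% = DMSO and 100% = reference compound high control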
# JNK3 blocker – JNK3 kinase activity inhibitors, primary screen, biochemical, human, purified enzyme; Mitogen-activated protein kinase 10 (Homo sapiens), P53779; HTS; inhibition, % at 8 µM; hit rate 0.61% among 60,000; in the data active = inhibition above about 17%;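 note: 0% = DMSO and 100% = reference inhibitor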
# IL1B cytotox – cytotoxicity in IL-1B stimulated HUVEC, primary screen, cytotoxicity control for IL-1B NFkB translocation project, imaging, Hoechst nuclear count, IL-1B stimulus; HUVEC cell count loss; cell count reduction, % at 2 µM; AID 845, 2007; hit rate 0.41% among 94,000;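 active = cell count reduction more than 3 SD above the screen-wide mean, cut at about 70% in these data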;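 note: normalized per plate to untreated control cells as the no-loss baseline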
# IL1B NFkB inh – inhibitors of IL-1B driven NFkB p65 nuclear import, primary screen, imaging, HUVEC, IL-1B stimulus, high-content imaging | HUVEC IL-1B NFkB p65 nuclear translocation imaging | hit rate 0.43% among 94,000 | inhibition, % at 2 µM;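 active = inhibition above about 30% together with a positive call from visual inspection of the well image, limit read from the data; inconclusive = inhibition above a set limit but visual check negative; inactive = inhibition not above a set limit, visual check negative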;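 note: nuclear over cytoplasmic p65 intensity ratio measured by imaging; 0% = IL-1B stimulated DMSO wells and 100% = unstimulated DMSO wells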
# IL1B NFkB pot – enhancers of NFkB p65 translocation in HUVEC – imaging, IL-1B stimulus, high-content imaging, primary screen | HUVEC IL-1B NFkB p65 nuclear translocation imaging | activation, % at 2 µM | hit rate 0.3% among 94,000;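 active = activation above 40%, about the mean plus 3 SD, also judged a hit on visual image review; inconclusive = activation above 40% but not a hit on visual review; inactive = activation not above 40% and no visual hit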;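 note: percent activation is computed from the nuclear over cytoplasmic p65 intensity ratio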
# Active calls of the source: *; ? = inconclusive; / = not tested or not shown.
SMILES,PTK2B oligo ant,FAK inh,JNK3 blocker,IL1B cytotox,IL1B NFkB inh,IL1B NFkB pot
O=C(Nc1ccc(N2CCCC2)cc1)c1ccccc1F,1.23,63.4*,/,5.7,3.2,-3.2
Fc1cccc2sc(Nc3nnc(-c4ccccc4)o3)nc12,-1.33,-9.7,-7.2,-26.0,-34.5,34.5
N#CC1=C2SCC(O)(c3ccccc3)N2C(=O)CC1c1cccs1 (centres undefined),-1,3.7,7.4,0.0,12.1,-12.1
CCOC(=O)C1CN(S(=O)(=O)c2ccc(C)cc2)C1,-0.21,1.1,/,-5.0,8.6,-8.6
c1ccc(-c2csc3ncn4nnnc4c23)cc1,0.87,4.7,4.7,17.5,6.3,-6.3
O=C(COc1ccccc1)Nc1cccc(-c2nnc(-c3ccccc3)o2)c1,-0.87,/,-5.5,/,/,/
C=CCc1cccc2cc(C(=O)OCC(=O)c3ccccc3)c(=O)oc12,-0.39,-0.2,/,86.3*,-10.3,10.3
COc1ccc(-c2oc(/N=C/N3CCOCC3)c(C#N)c2-c2ccc(OC)cc2)cc1,-3.57*,1.9,/,-28.0,0.0,0.0
O=C(CN1CCOCC1)Nc1nc(-c2ccc3c(c2)CCN3S(=O)(=O)c2ccccc2)cs1,-3.04*,4.8,3.2,-28.8,4.0,-4.0
Cc1nc2cccc(C(=O)NCc3ccccc3)c2o1,-0.46,0.7,22.8*,-18.3,-1.0,1.0
O=C(COc1ccccc1Cl)NCc1ccco1,0.88,0.9,3.9,80.4*,98.7*,-98.7
COc1cc(/C=C2/CCC/C(=C\c3cc(O)c(OC)c(Cl)c3)C2=O)cc(Cl)c1O,-4.17*,-8.1,/,-2.5,1.3,-1.3
Cc1noc(NS(=O)(=O)c2ccc(NC(=O)CSc3nc4c(cc3C#N)CCCC4)cc2)c1C,/,-6.6,-5.7,/,/,/
O=C(CCCOc1ccccc1)N1CCCc2ccccc21,-1.48,1.7,/,5.3,55.1*,-55.1
CCN(CC)C(=O)C(Cc1ccccc1)N1C(=O)c2ccccc2C1=O (centres undefined),-0.19,-0.8,/,3.1,-2.0,2.0
Cc1cc(C)c(S(=O)(=O)N(CC(=O)N2CCOCC2)C2CCCCC2)c(C)c1,1.63,1.2,-0.8,75.4*,6.9,-6.9
O=C(NCc1ccco1)c1cccc2c1C(=O)N(C1CCCCC1)C2,-0.51,/,5.2,/,/,/
CN(CCc1ccccn1)C(=O)CN(C)S(=O)(=O)c1ccc2c(c1)c(=O)n(C)c(=O)n2C,0.14,1.1,0.4,3.3,-41.3,41.3*
COc1ccc(C2=NN(C)C(=NCc3ccccc3)SC2)cc1,-1.04,-1.8,/,-4.8,36.0*,-36.0
O=C(/C=C/c1cccs1)c1ccc(NC(=O)c2cccc(Br)c2)cc1,-0.56,-9.5,/,-4.5,1.0,-1.0
O=C1CCCc2c1cc(-c1ccccc1)n2-c1ccccc1,-1.79,-2.2,/,-30.9,19.7,-19.7
CCC(=O)N1CCc2cc(S(=O)(=O)N3CCN(C(=O)c4ccco4)CC3)ccc21,0.25,0.7,/,-46.7,-15.5,15.5
CCc1nc(SCCO)c2oc3ccccc3c2n1,-2,6.8,5.2,-70.5,0.7,-0.7
CC1(C)Cc2c(sc3c2c(=N)n(Cc2ccco2)c(=O)n3CC(=O)Nc2ccc(Cl)cc2)CO1,-0.12,/,-2.5,/,/,/
Cc1cc(S(=O)(=O)Nc2ccc(C(=O)N3CCN(C(=O)c4ccco4)CC3)cc2)ccc1F,0.19,1.3,/,18.2,-2.1,2.1
SMILES,PTK2B oligo ant,FAK inh,JNK3 blocker,IL1B cytotox,IL1B NFkB inh,IL1B NFkB pot
COc1ccc(Nc2nc(NCc3ccco3)nc(N/N=C/c3ccccc3)n2)cc1,-3.2*,3.3,/,-3.5,3.7,-3.7
CCOc1ccc(OCc2ccc(C(=O)N3N=C(C(F)F)CC3(O)C(F)F)o2)cc1 (centres undefined),0.78,-0.2,/,-15.5,-44.8,44.8*
COC(=O)c1cc(OC)c(OC)cc1NC(=S)N1CCN(C)CC1,-0.35,1.4,/,73.1*,-1.0,1.0
CCOc1ccc2cc(C#N)c(SCC(=O)N3CCCC3)nc2c1,/,2.6,5.1,-11.4,-15.2,15.2
COc1ccc2o/c(=N\O)c(C(=O)Nc3ccccc3OC)cc2c1,0.37,0.9,/,75.5*,8.0,-8.0
Cc1ccc2[nH]c3c(c2c1)CCC3=O,0.9,-4.6,2.3,-3.8,6.7,-6.7
CC1CCCCC12NC(=O)N(CC(=O)NC(=O)Nc1ccc3c(c1)OCCO3)C2=O (centres undefined),-3.65*,-2.2,/,-1.6,-15.5,15.5
C=CCn1c(SCC(=O)Nc2sccc2C(N)=O)nc2ccccc2c1=O,-2.59,1.4,/,6.8,10.1,-10.1
CCOC(=O)c1cccc(NS(=O)(=O)c2ccc(NC(C)=O)cc2)c1,-0.88,2.0,/,-86.3,-1.5,1.5
CC(NC(=O)C(=O)NN=C1CCCCCCC1)c1ccccc1 (centres undefined),0.12,-10.2,/,-8.3,-10.1,10.1
COc1ccccc1N1CCN(C(=O)Nc2cccc(C)c2)CC1,0.9,1.7,-0.8,-44.9,-8.4,8.4
CCCN1CCN(CCCNC(=O)c2cc3c(=O)n(C)c4ccccc4c3n2C)CC1,/,0.9,5.2,-6.5,89.5*,-89.5
NC(=O)c1oc2ccccc2c1NC(=O)c1ccc(F)cc1,/,17.8,26.4*,3.2,1.5,-1.5
Cc1nc(Nc2ccc3c(c2)OCCO3)c2oc3ccccc3c2n1,0.24,3.5,/,4.6,-87.1,87.1*
O=C(/C=C/c1cccs1)c1ccc(Br)cc1,-0.68,11.5,/,-21.0,-106.6,106.6*
CC(=O)Nc1ccc(-c2nnc(SCC(=O)NCc3ccco3)n2C)cc1,0.97,-2.0,/,-6.7,-8.3,8.3
CCOC(=O)/C(=C\c1ccccc1)C(=O)c1cc(C(C)=O)c(Nc2ccccc2)s1,-3.05*,-0.6,/,/,/,/
CC(=O)Nc1ccccc1Sc1ccccc1,-0.42,1.1,1.0,-31.8,-7.1,7.1
O=c1[nH]c(=S)c2c(n1-c1ccccc1)CCC2,0.87,4.2,17.6*,-21.2,-5.3,5.3
COC(=O)c1cccc(Oc2nc(N3CCOCC3)nc(N3CCOCC3)n2)c1,/,4.1,0.5,-2.9,-13.6,13.6
CC(C)(C)C(=O)Nc1nnc(Cc2ccccc2)s1,0.51,-0.4,/,-25.7,-41.7,41.7*
Cn1nnnc1Sc1nc(-c2cccnc2)nc2ccccc12,/,/,-4.9,/,/,/
CCCc1nnc(NC(=O)c2ccc(N3C(=O)C4C5C=CC(C5)C4C3=O)cc2)s1 (centres undefined),-3.23*,-0.9,/,-5.7,-25.4,25.4
C=CCn1c(SCC(=O)Nc2sccc2C(N)=O)nc2ccc(Cl)cc2c1=O,-3.24*,-4.0,/,-13.9,0.0,0.0
C=CCc1cccc2cc(C(=O)O)c(=O)oc12,0.68,0.1,/,/,/,/
